Screening results: PubChem BioAssay, several laboratories
Myeloid diff 2 = compounds promoting myeloid differentiation; ER-HoxA9 myeloid progenitors, lysozyme-GFP differentiation, flow cytometry; calls only at 10 µM; hit rate 1% among 360,000;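 active = normalized GFP-positive differentiation at or above the plate's own cutoff, the solvent-only control mean plus 3 SD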;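 also: cells exposed to compound for four days before flow analysis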
MPTP block = inhibitors of mitochondrial permeability transition pore. isolated mouse mitochondria, Ca2+ swelling absorbance, 30 min. inhibition, % at 10 µM. hit rate 1.4% among 360,000;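 active = inhibition of 50% or more, scaled per plate between neutral and stimulator controls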;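 also: 0% = DMSO wells given calcium and 100% = 1 mM EGTA wells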
FAS-TE inh = inhibitors of human fatty acid synthase thioesterase domain; P49327; recombinant FAS-TE, OMFH fluorogenic substrate, fluorescence endpoint; inhibition, % at 15 µM; hit rate 0.67% among 360,000;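 active = compounds whose normalised, plate-corrected inhibition of enzyme fluorescence in the single-dose primary screen is 50% or more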;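 also: 0% = DMSO with enzyme and 100% = substrate without enzyme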
rCAG RNA binder = binds r(CAG) RNA repeats; hit rate 1.3% among 370,000; AID 651821; inhibition, % at 3 µM; r(CAG) RNA repeat, TO-PRO-1 dye displacement fluorescence;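 active = inhibition above the plate cutoff, the mean of all test compounds on that plate plus 3 SD, cut at about 35% in these data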;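 also: 0% = DMSO alone and 100% = 100 µM mitoxantrone as full dye displacement; higher means more dye released from RNA so lower well fluorescence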
NR3A LBD binder = modulators (binders) of human NR3A ligand-binding domain. AID 1259313. Tm shift relative to glycine control, % at 25 µM. hit rate 2.5% among 340,000. NR3A LBD differential scanning fluorimetry, Tm shift; 0% = protein alone, 100% = glycine-bound protein;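 active = melting temperature shift of at least 10% of the positive control shift, at one fixed dose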
Myeloid diff CP1 = promotes myeloid progenitor differentiation; calls only; shares compounds with Myeloid diff 2; hit rate 2% among 2,300; ER-HoxA9 myeloid progenitors, GFP/Mac1 double-positive flow;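 active = share of green or green-and-red cells above 9 and 9% in run 1 or 4 and 3% in run 2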
GFP autofluor = compound fluorescence in myeloid differentiation counter-screen | shares compounds with Myeloid diff 2 | AID 651707 | ER-HoxA9 myeloid progenitors, no estrogen, GFP autofluorescence flow cytometry; vehicle wells 0%, positive control 100% | fluorescence response, % (concentration not given with the values) | hit rate 7.4% among 2,300;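 active = over 5% cells positive for green fluorescent reporter, or over 2% positive for both it and APC stain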;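 also: range taken on the double positive population between DMSO and positive control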
* = called active by the depositor; i = inactive; x = no result given; + = active, no number. Compounds with a hit are over-represented: about 5.7% of the library has one in this group of screens.

SMILES	Myeloid diff 2	MPTP block	FAS-TE inh	rCAG RNA binder	NR3A LBD binder	Myeloid diff CP1	GFP autofluor
O=C(O)CSc1nc(-c2ccccc2)c(-c2ccccc2)[nH]1	i	1	-3	1	-1	x	x
Cn1cc(CC(=O)N2CCN(c3ccc(Cl)cc3)CC2)c2ccccc21	i	1	10	5	-1	i	1
CCOC(=O)[C@@]12CCC3=C1N(CCC3)C(=O)[C@H](CC(=O)N1CCCC1)C2	x	x	x	1	x	x	x
COc1ccc(C(=O)COC(=O)CN2C(=O)C3C4C=CC(C5CC45)C3C2=O)cc1 (centres undefined)	i	1	-9	-5	-1	x	x
CC(=O)C1=CCC(c2cccs2)N(S(=O)(=O)c2ccc(C)cc2)C1 (centres undefined)	i	0	9	5	x	x	x
CCC(O)(CC)C(=O)N(Nc1ccc(C)cc1)c1ccc(C)cc1	i	11	2	-6	0	x	x
COc1ccc(NC(=O)CN(C)C(=O)CSc2nc3ccccc3s2)cc1	i	-2	-6	6	x	i	0
O=C1N=C(N2CCN(Cc3ccccc3)CC2)S/C1=C/c1cccs1	+	6	5	4	1	i	0
O=C(CSc1ncnc2nc[nH]c12)c1ccc2ccccc2c1	+	10	-16	8	-5	i	0
COc1ccc(CNCc2cc(Cl)ccc2O)cc1	i	3	-7	0	-2	i	0
CCc1ccc(OCC(=O)NCc2ccco2)c(Br)c1	i	1	1	-1	2	i	0
C=CCOc1ccc(/C=N/NC(=O)CC(=O)NC2CCCCC2)cc1	i	0	-4	5	1	x	x
COc1ccccc1CNC(=O)CCCC(=O)n1ncc2cc(C)ccc21	i	0	1	-1	0	x	x
CC(C)CC(c1nnnn1C1CCCC1)N1CCN(C(=O)c2ccco2)CC1 (centres undefined)	+	-1	-8	-6	-1	i	0
CCCSc1nc(C)c2cc(C)cc(C)c2n1	+	0	15	2	1	i	0
Cc1ccc(C2(C)NC(=O)N(CC(=O)Nc3cc(S(=O)(=O)N4CCCCC4)ccc3OC(C)C)C2=O)cc1 (centres undefined)	+	-2	20	6	2	i	0
COc1ccc(C=O)cc1OS(=O)(=O)c1ccc(NC(C)=O)cc1	i	-1	2	1	-1	x	x
N#CC1=C(N)Oc2cc(O)c(C=Nc3ccccc3)cc2C1c1ccccc1 (centres undefined)	i	12	-11	4	-4	x	x
COc1cccc(C(=O)Nc2ccc(F)cc2F)c1	i	1	-2	-1	-2	i	0
Cc1ccc(-c2cc(-c3nnc(SCC(=O)Nc4ccc(OCc5ccccc5)cc4)n3N)[nH]n2)cc1	x	x	x	10	x	x	x
CC(C)NC(=S)n1cc(C(=O)c2cc(Cl)cc(Cl)c2O)cn1	x	0	-4	7	-1	x	x
Cc1ccc(CNC(=O)C2CCCN(c3cnccn3)C2)cc1 (centres undefined)	i	0	-3	-5	1	x	x
Cc1ccc(NC(=O)C2CCCN(C3=NS(=O)(=O)c4ccccc43)C2)c(O)c1 (centres undefined)	+	1	-4	10	-1	i	21*
C=CCNC(=O)c1ccccc1NC(=O)c1ccccc1	i	0	0	-2	7	i	1
S=C(Nc1cccc(Cl)c1)N1CCN(c2ccccn2)CC1	i	0	0	-1	1	x	x
SMILES	Myeloid diff 2	MPTP block	FAS-TE inh	rCAG RNA binder	NR3A LBD binder	Myeloid diff CP1	GFP autofluor
CCCCN1CC(COCc2ccccc2)Oc2cccc(N3CCCCC3)c2S1(=O)=O (centres undefined)	x	x	x	4	x	x	x
C/C(=N\NC(=O)C1CCCN(S(=O)(=O)c2ccccc2)C1)c1ccccn1 (centres undefined)	x	-1	-5	4	0	i	1
CCCc1cc(=O)[nH]c(SCC(=O)Nc2ccccc2C#N)n1	i	-8	-7	2	0	i	0
N#Cc1ccc(-c2cccnc2)nc1SCC(=O)Nc1sc2c(c1C#N)CCC2	i	0	9	x	-1	x	x
CCOc1cc(/C=C2\C(=O)N(c3ccc(C(N)=O)cc3)N=C2C)ccc1OC(=O)c1cccs1	i	-1	8	x	0	x	x
Cc1cc(Cl)ccc1OCC(=O)Nc1cccc(S(=O)(=O)NC2=NCCCCC2)c1	+	0	9	-4	-7	i	1
COc1ccc(C(=O)C(C)[n+]2ccc(C)c3ccccc32)cc1[N+](=O)[O-] (centres undefined)	+	1	-7	-16	2	i	0
COc1ccc(OC)c(C2=Nn3c(nnc3C3CCCCC3)SC2)c1	i	0	5	-7	-4	x	x
Cc1ccc(-n2nnnc2Sc2nc([N+](=O)[O-])nn2C)cc1	+	0	-4	0	1	i	0
COc1ccccc1NC(=O)CSc1nnc(-c2ccco2)n1Cc1ccco1	i	2	-3	3	-1	i	1
c1ccc(-c2ccc(C3=Nn4c(nnc4-c4ccccn4)SC3)cc2)cc1	x	x	x	2	x	x	x
Cc1cc(C(=O)COC(=O)c2ccc(NC(=O)CC#N)cc2)c(C)n1CCc1ccc(F)cc1	i	0	16	23	10	i	3
COc1cc(OC)c(OC)cc1/C=N/NC(=O)c1ccc(CSc2nc(C)cc(C)n2)cc1	+	4	8	0	-4	i	0
CC1CCN(c2ccc3c(c2)S(=O)(=O)c2cccc(C(=O)NC4CCCCC4)c2C3=O)CC1	+	0	-11	-1	-1	i	2
Nc1nc(SCC(=O)Nc2ncc(Cl)cc2Cl)n[nH]1	i	0	-11	8	2	x	x
Cc1[nH]c2ccccc2c1CC(=O)Nc1ccc(Nc2cccnc2)c(-c2ccc(Cl)c(Cl)c2)c1	x	x	x	14	x	x	x
Cc1ccc(/C(N)=N/OC(=O)c2cccc(F)c2)cc1	i	1	4	0	9	x	x
c1ccc(C2=Nn3c(nnc3-c3ccccn3)SC2)cc1	i	-2	-4	-4	0	i	0
CCCn1nc(NS(C)(=O)=O)c2cc3cccc(C)c3nc21	i	2	-5	14	0	x	x
COc1ccccc1N(O)C1CC(=O)N(c2ccc(F)cc2)C1=O (centres undefined)	i	0	-1	12	-3	i	0
COC(=O)Nc1ccc2c(c1)N(C(=O)CCN1CCOCC1)c1ccccc1S2	i	0	-1	-1	7	x	x
